{"source": "PubChem BioAssay AID1159580", "about": "(chemical genetic matrix, 2015)", "assay": "chemical genetic growth profiling, strain panel (AID 1159580);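 also: tested at 20 µM; growth read once vehicle control cultures reached saturation at 30 °C; 1 = growth at the plate median or of vehicle wells; lower values mean less growth of the strain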", "details": "growth OD", "note": "About 2,000 (36%) of roughly 5,500 compounds were called active. Inconclusive results (about 18%) are left out. This is one part of the list. Unmarked numbers belong to inactive results. Rule as the data show it: active = normalized growth mostly below about 0.91 (no sharp cut-off); inconclusive = no clear call, values can overlap the other calls; inactive = mostly above about 0.92."}
{"smiles": "C=C(C)[C@H]1CC=C(C(=O)O)CC1", "values": [{"measurement": "normalized growth", "setting": "S. cerevisiae deletion strains, locus YKL068W, hits give low values", "value": "0.858 (active)"}, {"measurement": "normalized growth", "setting": "S. cerevisiae deletion strains, locus YKL085W, strain MDH1 (second series), hits give low values", "value": "0.84 (active)"}, {"measurement": "normalized growth", "setting": "S. cerevisiae deletion strains, locus YKL085W, strain MDH1, hits give low values", "value": "0.84 (active)"}, {"measurement": "normalized growth", "setting": "S. cerevisiae deletion strains, locus YKL160W, strain elf1, hits give low values", "value": 0.969}, {"measurement": "normalized growth", "setting": "S. cerevisiae deletion strains, locus YKL190W, strain CNB1, hits give low values", "value": 1.01}, {"measurement": "normalized growth", "setting": "S. cerevisiae deletion strains, locus YKR001C, strain vps1, hits give low values", "value": "0.858 (active)"}, {"measurement": "normalized growth", "setting": "S. cerevisiae deletion strains, locus YKR026C, strain gcn3, hits give low values", "value": 0.98}, {"measurement": "normalized growth", "setting": "S. cerevisiae deletion strains, locus YKR091W, strain srl3, hits give low values", "value": 0.995}, {"measurement": "normalized growth", "setting": "S. cerevisiae deletion strains, locus YLL001W, strain dnm1, hits give low values", "value": 0.944}, {"measurement": "normalized growth", "setting": "S. cerevisiae deletion strains, locus YLL026W, hits give low values", "value": 0.97}, {"measurement": "normalized growth", "setting": "S. cerevisiae deletion strains, locus YLL041C, strain sdh2, hits give low values", "value": 0.998}, {"measurement": "normalized growth", "setting": "S. cerevisiae deletion strains, locus YLR027C, strain aat2, hits give low values", "value": 0.933}, {"measurement": "normalized growth", "setting": "S. cerevisiae deletion strains, locus YLR039C, strain RIC1, hits give low values", "value": 0.971}, {"measurement": "normalized growth", "setting": "S. cerevisiae deletion strains, locus YLR058C, strain SHM2, hits give low values", "value": 0.996}, {"measurement": "normalized growth", "setting": "S. cerevisiae deletion strains, locus YLR102C, strain apc9, hits give low values", "value": 0.966}, {"measurement": "normalized growth", "setting": "S. cerevisiae deletion strains, locus YLR113W, strain HOG1, hits give low values", "value": "0.658 (active)"}, {"measurement": "normalized growth", "setting": "S. cerevisiae deletion strains, locus YLR221C, strain rsa3, hits give low values", "value": 0.907}, {"measurement": "normalized growth", "setting": "S. cerevisiae deletion strains, locus YLR258W, strain gsy2, hits give low values", "value": 0.982}, {"measurement": "normalized growth", "setting": "S. cerevisiae deletion strains, locus YLR262C, strain YPT6 (second series), hits give low values", "value": 0.979}, {"measurement": "normalized growth", "setting": "S. cerevisiae deletion strains, locus YLR262C, strain YPT6, hits give low values", "value": 0.977}, {"measurement": "normalized growth", "setting": "S. cerevisiae deletion strains, locus YLR268W, strain sec22, hits give low values", "value": 0.948}, {"measurement": "normalized growth", "setting": "S. cerevisiae deletion strains, locus YLR320W, strain mms22, hits give low values", "value": 0.962}, {"measurement": "normalized growth", "setting": "S. cerevisiae deletion strains, locus YLR330W, strain CHS5, hits give low values", "value": 0.99}, {"measurement": "normalized growth", "setting": "S. cerevisiae deletion strains, locus YLR342W, strain FKS1 (second series), hits give low values", "value": 0.852}, {"measurement": "normalized growth", "setting": "S. cerevisiae deletion strains, locus YLR342W, strain FKS1, hits give low values", "value": 0.976}, {"measurement": "normalized growth", "setting": "S. cerevisiae deletion strains, locus YLR357W, strain rsc2, hits give low values", "value": 0.932}, {"measurement": "normalized growth", "setting": "S. cerevisiae deletion strains, locus YLR370C, strain arc18, hits give low values", "value": 0.989}, {"measurement": "normalized growth", "setting": "S. cerevisiae deletion strains, locus YLR371W, strain rom2, hits give low values", "value": 0.949}, {"measurement": "normalized growth", "setting": "S. cerevisiae deletion strains, locus YLR384C, strain iki3, hits give low values", "value": 0.986}, {"measurement": "normalized growth", "setting": "S. cerevisiae deletion strains, locus YLR418C, strain cdc73, hits give low values", "value": 0.982}, {"measurement": "normalized growth", "setting": "S. cerevisiae deletion strains, locus YML016C, strain PPZ1, hits give low values", "value": 1.02}, {"measurement": "normalized growth", "setting": "S. cerevisiae deletion strains, locus YML032C, strain rad52, hits give low values", "value": 0.919}, {"measurement": "normalized growth", "setting": "S. cerevisiae deletion strains, locus YML120C, strain ndi1, hits give low values", "value": 0.986}, {"measurement": "normalized growth", "setting": "S. cerevisiae deletion strains, locus YML124C, strain tub3, hits give low values", "value": 0.964}, {"measurement": "normalized growth", "setting": "S. cerevisiae deletion strains, locus YMR058W, strain fet3, hits give low values", "value": 0.96}, {"measurement": "normalized growth", "setting": "S. cerevisiae deletion strains, locus YMR078C, strain ctf18, hits give low values", "value": 0.956}, {"measurement": "normalized growth", "setting": "S. cerevisiae deletion strains, locus YMR125W, strain sto1, hits give low values", "value": 1.03}, {"measurement": "normalized growth", "setting": "S. cerevisiae deletion strains, locus YMR129W, hits give low values", "value": 0.991}, {"measurement": "normalized growth", "setting": "S. cerevisiae deletion strains, locus YMR205C, strain PFK2, hits give low values", "value": 1.02}, {"measurement": "normalized growth", "setting": "S. cerevisiae deletion strains, locus YMR223W, strain ubp8, hits give low values", "value": 0.917}, {"measurement": "normalized growth", "setting": "S. cerevisiae deletion strains, locus YMR231W, strain pep5, hits give low values", "value": 0.988}, {"measurement": "normalized growth", "setting": "S. cerevisiae deletion strains, locus YMR263W, strain SAP30, hits give low values", "value": 0.952}, {"measurement": "normalized growth", "setting": "S. cerevisiae deletion strains, locus YMR307W, strain GAS1, hits give low values", "value": 0.821}, {"measurement": "normalized growth", "setting": "S. cerevisiae deletion strains, locus YNL067W, strain RPL9B, hits give low values", "value": 0.908}, {"measurement": "normalized growth", "setting": "S. cerevisiae deletion strains, locus YNL071W, strain lat1, hits give low values", "value": 0.991}, {"measurement": "normalized growth", "setting": "S. cerevisiae deletion strains, locus YNL128W, strain TEP1, hits give low values", "value": 0.996}, {"measurement": "normalized growth", "setting": "S. cerevisiae deletion strains, locus YNL153C, strain GIM3, hits give low values", "value": 0.924}, {"measurement": "normalized growth", "setting": "S. cerevisiae deletion strains, locus YNL183C, strain NPR1, hits give low values", "value": "0.743 (active)"}, {"measurement": "normalized growth", "setting": "S. cerevisiae deletion strains, locus YNL209W, strain ssb2, hits give low values", "value": 0.992}, {"measurement": "normalized growth", "setting": "S. cerevisiae deletion strains, locus YNL233W, strain BNI4, hits give low values", "value": 0.955}, {"measurement": "normalized growth", "setting": "S. cerevisiae deletion strains, locus YNL248C, strain rpa49, hits give low values", "value": "0.803 (active)"}, {"measurement": "normalized growth", "setting": "S. cerevisiae deletion strains, locus YNL250W, strain rad50, hits give low values", "value": "0.852 (active)"}, {"measurement": "normalized growth", "setting": "S. cerevisiae deletion strains, locus YNL271C, strain bni1, hits give low values", "value": "0.876 (active)"}, {"measurement": "normalized growth", "setting": "S. cerevisiae deletion strains, locus YNL298W, strain CLA4, hits give low values", "value": "0.814 (active)"}, {"measurement": "normalized growth", "setting": "S. cerevisiae deletion strains, locus YNL307C, strain MCK1, hits give low values", "value": 0.912}, {"measurement": "normalized growth", "setting": "S. cerevisiae deletion strains, locus YNL322C, strain KRE1 (second series), hits give low values", "value": 0.912}, {"measurement": "normalized growth", "setting": "S. cerevisiae deletion strains, locus YNL322C, strain KRE1, hits give low values", "value": 1}, {"measurement": "normalized growth", "setting": "S. cerevisiae deletion strains, locus YNR049C, strain mso1, hits give low values", "value": 0.971}, {"measurement": "normalized growth", "setting": "S. cerevisiae deletion strains, locus YNR052C, strain pop2, hits give low values", "value": 0.921}, {"measurement": "normalized growth", "setting": "S. cerevisiae deletion strains, locus YOL006C, strain TOP1, hits give low values", "value": 0.97}, {"measurement": "normalized growth", "setting": "S. cerevisiae deletion strains, locus YOL012C, strain htz1", "value": 1.09}, {"measurement": "normalized growth", "setting": "S. cerevisiae deletion strains, locus YOL147C, strain pex11, hits give low values", "value": 0.976}, {"measurement": "normalized growth", "setting": "S. cerevisiae deletion strains, locus YOR001W, strain rrp6, hits give low values", "value": 0.894}, {"measurement": "normalized growth", "setting": "S. cerevisiae deletion strains, locus YOR061W, strain CKA2, hits give low values", "value": 0.971}, {"measurement": "normalized growth", "setting": "S. cerevisiae deletion strains, locus YOR069W, strain VPS5, hits give low values", "value": 1}, {"measurement": "normalized growth", "setting": "S. cerevisiae deletion strains, locus YOR070C, strain gyp1, hits give low values", "value": 0.963}, {"measurement": "normalized growth", "setting": "S. cerevisiae deletion strains, locus YOR080W, strain dia2, hits give low values", "value": 0.971}, {"measurement": "normalized growth", "setting": "S. cerevisiae deletion strains, locus YOR083W, strain WHI5, hits give low values", "value": 0.934}, {"measurement": "normalized growth", "setting": "S. cerevisiae deletion strains, locus YOR106W, strain vam3, hits give low values", "value": 0.967}, {"measurement": "normalized growth", "setting": "S. cerevisiae deletion strains, locus YOR136W, strain idh2, hits give low values", "value": 0.966}, {"measurement": "normalized growth", "setting": "S. cerevisiae deletion strains, locus YOR144C, strain elg1, hits give low values", "value": 0.946}, {"measurement": "normalized growth", "setting": "S. cerevisiae deletion strains, locus YOR184W, strain ser1, hits give low values", "value": "0.862 (active)"}, {"measurement": "normalized growth", "setting": "S. cerevisiae deletion strains, locus YOR231W, strain MKK1, hits give low values", "value": "0.761 (active)"}, {"measurement": "normalized growth", "setting": "S. cerevisiae deletion strains, locus YOR265W, strain rbl2, hits give low values", "value": 1.01}, {"measurement": "normalized growth", "setting": "S. cerevisiae deletion strains, locus YOR270C, strain vph1, hits give low values", "value": 0.959}, {"measurement": "normalized growth", "setting": "S. cerevisiae deletion strains, locus YOR290C, strain snf2, hits give low values", "value": 0.95}, {"measurement": "normalized growth", "setting": "S. cerevisiae deletion strains, locus YOR316C, strain cot1, hits give low values", "value": 0.978}, {"measurement": "normalized growth", "setting": "S. cerevisiae deletion strains, locus YPL051W, strain arl3, hits give low values", "value": 0.964}, {"measurement": "normalized growth", "setting": "S. cerevisiae deletion strains, locus YPL078C, strain atp4, hits give low values", "value": 0.959}, {"measurement": "normalized growth", "setting": "S. cerevisiae deletion strains, locus YPL106C, strain sse1, hits give low values", "value": 0.967}, {"measurement": "normalized growth", "setting": "S. cerevisiae deletion strains, locus YPL240C, strain hsp82, hits give low values", "value": 0.989}, {"measurement": "normalized growth", "setting": "S. cerevisiae deletion strains, locus YPL241C, strain CIN2, hits give low values", "value": 1.01}, {"measurement": "normalized growth", "setting": "S. cerevisiae deletion strains, locus YPL256C, strain CLN2, hits give low values", "value": "0.71 (active)"}, {"measurement": "normalized growth", "setting": "S. cerevisiae deletion strains, locus YPR119W, strain clb2, hits give low values", "value": 0.981}, {"measurement": "normalized growth", "setting": "S. cerevisiae deletion strains, locus YPR141C, strain kar3, hits give low values", "value": "0.751 (active)"}, {"measurement": "normalized growth", "setting": "S. cerevisiae deletion strains, locus YPR163C, strain tif3, hits give low values", "value": "0.911 (active)"}, {"measurement": "normalized growth", "setting": "S. cerevisiae deletion strains, locus YPR167C, strain met16, hits give low values", "value": 0.929}, {"measurement": "normalized growth", "setting": "S. cerevisiae deletion strains, strain wtn01, hits give low values", "value": 0.904}, {"measurement": "normalized growth", "setting": "S. cerevisiae strains, strain wild type, hits give low values", "value": 0.999}]}
